Experimental data published in PubChem BioAssay AID1671448 (Corson Lab, School of Medicine, Indiana University, 2021).
Among all 20,000 compounds or so, about 660 (3.3%) were called active.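 How the source made its calls: active means enzyme reaction rate more than 3 SD below the solvent-only control wells on the same plate; inactive means the rest.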 Only a selection was taken, and actives are over-represented in it overall.

biological target: Ferrochelatase, mitochondrial (Homo sapiens) (UniProt P22830); assay: inhibitors of human ferrochelatase, primary screen, biochemical, purified FECH, Ni-mesoporphyrin absorbance (AID 1671448); settings: Ni-mesoporphyrin absorbance 550 nm, screened at 10 µM (by protocol)
Sequence (P22830 whole entry, looked up): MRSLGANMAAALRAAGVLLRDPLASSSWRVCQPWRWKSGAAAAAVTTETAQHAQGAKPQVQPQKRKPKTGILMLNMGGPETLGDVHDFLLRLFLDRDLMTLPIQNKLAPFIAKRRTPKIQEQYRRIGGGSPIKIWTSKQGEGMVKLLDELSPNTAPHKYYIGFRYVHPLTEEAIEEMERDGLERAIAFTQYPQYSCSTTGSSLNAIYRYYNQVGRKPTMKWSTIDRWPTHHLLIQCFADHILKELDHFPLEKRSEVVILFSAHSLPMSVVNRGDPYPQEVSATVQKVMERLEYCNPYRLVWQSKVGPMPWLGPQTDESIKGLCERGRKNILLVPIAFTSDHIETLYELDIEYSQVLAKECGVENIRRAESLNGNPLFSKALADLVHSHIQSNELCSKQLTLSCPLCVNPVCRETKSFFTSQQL

| Compound | outcome |
| --- | --- |
| CCOCCCNC(=O)C1CCN(c2ccc(-c3ccc(C)cc3)nn2)CC1 | inactive |
| Cn1c(=O)n(CC(=O)NCc2cccs2)c(=O)c2cnc(-c3ccccc3)nc21 | inactive |
| COc1ccc(CNc2nc3nc(CNc4ccc(C)cc4)cc(=O)n3[nH]2)cc1 | inactive |
| O=C(C1CCCN(C2CCN(Cc3cccnc3)CC2)C1)N1CC=CC1 (centres undefined) | inactive |
| Cc1cc2cc(C(=O)NCCSCc3nc[nH]c3C)ccc2o1 | inactive |
| Cc1ccc(C2=CC(c3c(F)cccc3Cl)n3nc(NC(=O)c4ccco4)nc3N2)cc1 (centres undefined) | inactive |
| CC(C)c1c(-c2ccccc2)ncn1CC(=O)N1CCNCC1 | inactive |
| COc1cccc(C(=O)N(Cc2nc3nc(C)cc(C)n3n2)c2ccccc2)c1 | inactive |
| Cc1cccc(CN2CCCN(CC(=O)NCc3ccc(Cl)cc3)S2(=O)=O)c1 | inactive |
| CC(Cc1ccc2c(c1)OCO2)CN1CCC(NS(C)(=O)=O)CC1 (centres undefined) | inactive |
| CCCc1cc(NCc2ccc(OC)cc2)n2nc(-c3cccnc3)nc2n1 | inactive |
| CCn1c(=O)n(-c2ccc(C)c(C)c2)c2nc(-c3cccc(F)c3F)nc(C(N)=O)c21 | inactive |
| CCc1nc(C)sc1CNC(=O)[C@H](N)CC(C)C | inactive |
| O=C(CN1CCN(Cc2ccccc2Cl)S1(=O)=O)Nc1ccccc1Cl | inactive |
| COc1ccc(-c2cc3n(n2)CCC(=O)N3Cc2ccc(C(=O)NCCN3CCCC3)cc2)cc1 | inactive |
| O=S(=O)(NCCn1c(-c2ccccc2)nc2cccnc21)c1ccc(Br)cc1 | active |
| Cc1noc(C)c1S(=O)(=O)N1CC(c2cccnc2)C1 | inactive |
| CCc1nc(C)c(C(=O)N2CCN(c3nsc4ccccc34)CC2)o1 | inactive |
| COc1ccc(NC2=NC(C(=O)Nc3cc(OC)ccc3OC)CC(=O)N2)cc1 (centres undefined) | inactive |
| C=CC[C@@H]1CC=C[C@@H](C)N1C(=O)Cc1c(C)nc(C)[nH]c1=O | inactive |
| CCN(CC)Cc1cnc2c(C(=O)Nc3cccc4cc(C)oc34)cnn2c1 | inactive |
| COc1ccc(N2C(=O)CCS2(=O)=O)cc1S(=O)(=O)Nc1ccc(C(C)C)cc1 | inactive |
| COc1ccc(OC)c(S(=O)(=O)Nc2ccc(Sc3c(C)c(C)nc4ncnn34)cc2)c1 | inactive |
| COc1ccccc1CNc1nc2nc(CNc3ccc(F)cc3)cc(=O)n2[nH]1 | inactive |
| c1cc(CN2CCOCC2)cc(-c2ccc(NC3CCCC3)nn2)c1 | active |
| COc1ccc(CNc2nc3nc(CNc4ccc(Br)cc4)cc(=O)n3[nH]2)cc1 | inactive |
| CCCc1c(C)nc2ncnn2c1Sc1ccc(NC(=O)C(C)(C)C)cc1 | active |
| Cc1ccc(C2=CC(c3ccc(F)cc3)n3nc(NC(=O)CC(C)C)nc3N2)cc1 (centres undefined) | inactive |
| CN1CCC(Cc2noc(CCc3nc4cccnc4n3C)n2)CC1 | inactive |
